Measurements: PubChem BioAssay AID2314 (National Center for Advancing Translational Sciences (NCATS), 2010)
Out of some 300,000 compounds screened, about 37,000 (12%) were called active. The sample holds actives, similar compounds and a random draw of the others, so the mix is not that of the screen. Rule as the data show it: active = max response mostly above about 13% (no sharp cut-off); inactive = mostly below about 14%.

Test: Cycloheximide Counterscreen for Small Molecule Inhibitors of Shiga Toxin; also: read at 38.3 µM for the half of the compounds with a filed dose; 0% is about no effect
Settings: cell reporter, cycloheximide protein synthesis inhibition counterscreen; stronger effect = higher value
For `CC(NC(=O)C(=O)NN=C1CCC(C(C)(C)C)CC1)c1ccccc1` (stereo not drawn), the max response was 1.38% (inactive).
For `COc1ccc(NC(=O)N2CCCC2C(=O)NCc2ccccc2Cl)cc1` (stereo not drawn), the max response was -3.43% (inactive).
With `COc1ccc(C(=O)N2CCc3cc(OC)c(OC)cc3C2c2cccc([N+](=O)[O-])c2)cc1` (stereo not drawn) the max response was 0.684% (inactive).
With `O=C(CCSc1ccccc1)NCCSc1ccccn1` the max response was -3.74% (inactive).
In the case of `CN1/C(=c2/s/c(=C3/C(=O)N(c4ccccc4)NC3=Nc3ccccc3)n(C)c2=O)C(C)(C)c2ccccc21`, the max response is reported as -0.907% (inactive).
For `CCn1c(SCC(=O)NC2CC2)nnc1-c1ccccc1OC`, the max response was -2.41% (inactive).
In the case of `CCN(CC)CCNCC(=O)Nc1ccc(Oc2ccccc2)cc1`, the max response is reported as -2.52% (inactive).
With `COc1c(O)ccc2c1CN1CCc3cc4c(cc3C1C2)OCO4` (stereo not drawn) the max response was -3.13% (inactive).
For `COc1c(C(C)C)oc2cc3oc(=O)ccc3cc12`, the max response was 60.5% (active).
In the case of `Cc1ccc(C(=O)NC(=S)Nc2ccc(N3CCOCC3)cc2)cc1`, the max response is reported as 13.6% (inactive).
With `CSc1nc2ccc(NC(=O)c3c(F)cccc3F)cc2s1` the max response was 48.4% (active).
For `CCOC(=O)C(CC)/C(C)=N\NC(=O)c1cccc(C)c1` (stereo not drawn), the max response was 27.9% (active).
For `CCOC(=O)c1nnn2c1nc(N1CCN(c3ccccc3)CC1)c1ccccc12`, the max response was -4.05% (inactive).
In the case of `CCN(CC)c1ccc(/C=N/NC(=O)CNC(=O)c2cccnc2)cc1`, the max response is reported as -5.38% (inactive).
For `Cc1csc(NC(=O)CSc2ccc(-c3ccc(F)cc3)nn2)n1`, the max response was -6.44% (inactive).
With `Cc1cnc(NC(=O)Cn2cnc3c2c(=O)n(C)c(=O)n3C)s1` the max response was -4.16% (inactive).
With `O=C(C1CCN(c2nnc(-n3cccc3)s2)CC1)N1CCc2ccccc2C1` the max response was -2.9% (inactive).
In the case of `Cc1ccc(OCCOCCOc2ccc(Br)cc2/C=N\NC(=O)c2ccncc2)cc1`, the max response is reported as -4.52% (inactive).
With `COc1ccc(-n2nnc3c(=O)n(CC(=O)OCc4ccccc4)cnc32)cc1` the max response was 0.544% (inactive).
In the case of `Cc1ccc(OCCCC(=O)NC(C)c2ccccc2)c(C)c1` (stereo not drawn), the max response is reported as 6.31% (inactive).
For `O=C(CCl)N(Cc1cccc([N+](=O)[O-])c1)c1cccc(Cl)c1`, the max response was -0.93% (inactive).
In the case of `Cc1ccc(N=C2NC(=O)c3cccc([N+](=O)[O-])c32)cc1`, the max response is reported as 37.1% (active).
For `Cc1cccc(CCNS(=O)(=O)c2ccc3c(c2)NC(=O)CO3)c1`, the max response was -8.72% (inactive).
In the case of `Cc1cc(C(=O)NNC(=S)Nc2ccccc2C)cs1`, the max response is reported as 34.5% (active).
In the case of `Cc1ccccc1OCc1nnc(SCC(=O)N2c3ccccc3Sc3ccc(Cl)cc32)o1`, the max response is reported as -2.04% (inactive).
With `COc1ccc(C(=O)N(C)CC(O)c2ccccc2)cc1OC1CCN(C(C)=O)CC1` (stereo not drawn) the max response was 3.8% (inactive).
In the case of `CCOC(=O)CC1COCCN1C(=O)c1cc(COc2ccc(F)c(F)c2)on1` (stereo not drawn), the max response is reported as 38.7% (active).
In the case of `OCCNCCOc1ccc(Cl)c(Cl)c1`, the max response is reported as -2.06% (inactive).
